This is part of a sample that, as a whole, favours compounds with a hit. Of some 83,000 tested, about 20% had one in any assay.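 Method: cells in 96-well plates; compound added at one concentration; 48 h incubation; percent growth measured; values under 10 scored active.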 Values without a mark were called inactive. Calls of active or inactive are those of the source.

This assay relates to MDA-MB-231 breast. In words: NCI-60 one-dose screen, 48 h (100 = growth as untreated, 0 = no growth, -100 = all killed). Particulars: 10 µM unless noted.
`C=CC1=C[C@@H]2[C@@H]3O[C@]4(CC[C@H](O4)[C@@H](C)C[C@@H](O)C3=O)C[C@H](O)C3=NCC[C@@]32CC1`: the growth is -29.2% (active). As for `Cc1cc(-c2nc3cc(F)ccc3[se]2)cc(F)c1N`, the growth is 63.5%. Turning to `CN1CC(=O)N(O)C1(C)c1cccnc1` (configuration not stated), the growth is 113%.

`O=C(Nc1ccncc1F)c1cn(CC2CC2)c2ccccc12`: the growth was 109%. Consider `COc1cccc2c1c(C(=O)C(=O)Nc1cc(C)no1)cn2Cc1ccc(F)cc1`, for which the growth is 77.5%. As to `CC(C)OC(=O)[C@H](C)NP(=O)(Oc1ccccc1)C1CCCN(O)C1=O` (some centres not stated), the growth was 92.3%. As for `CC[C@@H]1[C@@H](C)O[C@@](O)([C@@H](C)[C@H](O)[C@H](C)[C@H]2OC(=O)/C=C/C=C/[C@H](C)[C@@H]([C@@H](C)[C@@H](O)[C@H](C)[C@@]3(O)C[C@@H](O[C@H]4C[C@@H](O)[C@H](O)C(C)O4)[C@H](CC)[C@@H](C)O3)OC(=O)/C=C/C=C/[C@@H]2C)C[C@H]1O[C@@H]1C[C@@H](O)[C@H](O)C(C)O1` (some centres not stated), the growth was -68.3% (active).

Turning to `CCOc1ccc(/C=C/[N+](=O)[O-])cc1`, the growth is 92.8%.

For the compound `O=C1C2C(C(=O)[N]1[Hg][c]1ccccc1)C1(Cl)C(Cl)=C(Cl)C2(Cl)C1(Cl)Cl` (configuration not stated), the growth is -2.38% (active).

As for `COC(=O)[C@@H](C)C[C@H](Cc1ccc2ccccc2c1)NC(=O)c1csc([C@@H](C[C@H](C(C)C)N(C)C(=O)[C@@H](NC(=O)[C@H]2CCCCN2C)C(C)C)OC(C)=O)n1`, the growth is 21.2%.

As for `Cc1cc(N(CCCl)CCCl)ccc1C=Nc1ccccc1-c1ccccc1`, the growth is 94.4%. On to `CCn1cnc2c(Nc3cccc(Cl)c3)nc(N[C@@H]3CCCC[C@@H]3N)nc21`, for which the growth was -22.3% (active).

As to `CC12CCC3C(CCC4=CC(=O)CCC43CF)C1CCC2=O` (configuration not stated), the growth was 118%. With `C=CC12CCN(CC1)C(C(O)c1ccnc3ccc(OC)cc13)C2` (configuration not stated), the growth is 51.2%. As for `COc1cc([C@@H]2c3cc4c(cc3[C@H](OC(C)=O)[C@H]3COC(=O)[C@H]23)OCO4)cc(OC)c1OC`, the figure is 23.7%; as for `CC(=O)[O][Hg][O]C(C)=O`, 110%; as for `O=C(CCCCCCC(=O)Nc1ccc(N(CCCl)CCCl)cc1)NO`, 85.8%. For `CC[C@H](C)[C@H](NC(=O)[C@H]1CCCCN1C)C(=O)N(C)[C@H](C[C@@H](OC(C)=O)c1nc(C(=O)NC23CC(C(=O)OC)(C2)C3)cs1)C(C)C`, the growth is 15%. The value for `COc1ccc(/C(C)=C(\c2ccc(OCCN3CCOCC3)cc2)c2ccc(OC(=O)Cc3ccccc3)cc2)cc1` was 109%. `NC(=O)C(Br)c1ccccc1` (configuration not stated): the growth was 87.8%. As for `O=C([O][Hg][CH2]C1OCCOC1[CH2][Hg][O]C(=O)c1ccccc1)c1ccccc1` (configuration not stated), the figure is 93.2%; as for `CN(C)CCCOc1ccc2c(c1)c(C(=O)C(=O)NCCO)cn2Cc1ccccc1`, 104%. As for `C1CCC([PH+](C2CCCCC2)C2CCCCC2[PH+](C2CCCCC2)C2CCCCC2)CC1.O=C(C1[CH-]CCCC1)C1CCCC[N-]1.[Au]` (configuration not stated), the figure is -54.9% (active); as for `C[Se]C(=O)c1ccccc1OC(C)=O`, 68.3%. With `CC(C)COC(C[N+](=O)[O-])C(Cl)(Cl)Cl` (configuration not stated), the growth was 111%. For the compound `Oc1c(O)c(Cl)c(Cl)c(Cl)c1Cl`, the growth is 44.8%.

`NC(N)=N/N=C\c1c[nH]c2ccc(Br)cc12`: the growth was 101%.

In the case of `Brc1ccc2c(c1)c(-c1nc(-c3c[nH]c4ncccc34)cs1)cn2CCN1CCCCC1`, the growth is 62.1%. As to `COc1ccc2c(c1)c(C1(O)CC(CSC#N)OC1=O)cn2C(=O)c1ccc(Cl)cc1` (configuration not stated), the growth is 92.9%. As for `COC(=O)[C@@H](C)C[C@H](Cc1ccccc1)NC(=O)c1nc([C@@H](C[C@H](C(C)C)N(C)C(=O)[C@@H](NC(=O)[C@H]2CCCCN2C)C(C)C)OC(C)=O)sc1C`, the figure is -11.6% (active); as for `COc1ccc(-n2c(C)nc3cc(OC)c(OC)cc3c2=O)cc1OC`, 116%. As for `CC[S][Hg][Cl]`, the figure is 114%; as for `COc1ccc(C2=CC(c3ccc(OC)c(OC)c3)c3c(c4ccccc4oc3=O)O2)cc1OC` (configuration not stated), 27.8%; as for `COc1ccc(/C=C\c2cc(OC)c(OC)c(OC)c2)cc1OCC(=O)Nc1nc2ccc(OC(F)(F)F)cc2s1`, 36.7%.

For the compound `CCCCCCCCCCCCCCCCCC1OC[C@H](COC(=O)O[C@@H](C(=O)O[C@H]2C[C@@]3(O)[C@@H](OC(=O)c4ccccc4)[C@@H]4[C@]5(OC(C)=O)CO[C@@H]5C[C@H](O)[C@@]4(C)C(=O)[C@H](OC(C)=O)C(=C2C)C3(C)C)[C@@H](NC(=O)c2ccccc2)c2ccccc2)O1` (some centres not stated), the growth is 47.2%.

On to `O=C(Nc1ccc(O)cc1)C(Cl)(Cl)Cl`, for which the growth was 98.4%. For the compound `CCOC(=O)[C@@H](C)C[C@H](Cc1ccccc1)NC(=O)c1nc([C@@H](C[C@H](C(C)C)N(C)C(=O)[C@@H](NC(=O)[C@H]2CCCCN2C)C(C)C)OC(C)=O)sc1CCOCc1ccccc1`, the growth is -49.8% (active).

(Values after PubChem BioAssay (NCI).)
